Screens from PubChem.
BoNT F protease – BoNT/F light chain protease inhibitors, primary screen, biochemical, flow cytometry, MLPCN library | Botulinum neurotoxin type F light chain protease (Clostridium botulinum) | Multiplex microsphere protease cleavage assay | actives 0.22% (n = 360,000) | inhibition, % at 10 µM; in the data active = inhibition above about 35%, passing the limit was not always enough; inconclusive = no clear call, values can overlap the other calls; also: plate controls were buffer without enzyme for full effect and enzyme alone for no effect
Anthrax LF inh2 – Bacillus anthracis LF protease inhibitors, primary screen, biochemical, multiplex microsphere, MLPCN library. Lethal factor (Bacillus anthracis), P15917. actives 0.12% (n = 360,000). inhibition, % at 10 µM. multiplex microsphere protease cleavage assay; also: plate controls were buffer without enzyme for full effect and enzyme alone for no effect
Target sequence (P15917 whole entry, looked up): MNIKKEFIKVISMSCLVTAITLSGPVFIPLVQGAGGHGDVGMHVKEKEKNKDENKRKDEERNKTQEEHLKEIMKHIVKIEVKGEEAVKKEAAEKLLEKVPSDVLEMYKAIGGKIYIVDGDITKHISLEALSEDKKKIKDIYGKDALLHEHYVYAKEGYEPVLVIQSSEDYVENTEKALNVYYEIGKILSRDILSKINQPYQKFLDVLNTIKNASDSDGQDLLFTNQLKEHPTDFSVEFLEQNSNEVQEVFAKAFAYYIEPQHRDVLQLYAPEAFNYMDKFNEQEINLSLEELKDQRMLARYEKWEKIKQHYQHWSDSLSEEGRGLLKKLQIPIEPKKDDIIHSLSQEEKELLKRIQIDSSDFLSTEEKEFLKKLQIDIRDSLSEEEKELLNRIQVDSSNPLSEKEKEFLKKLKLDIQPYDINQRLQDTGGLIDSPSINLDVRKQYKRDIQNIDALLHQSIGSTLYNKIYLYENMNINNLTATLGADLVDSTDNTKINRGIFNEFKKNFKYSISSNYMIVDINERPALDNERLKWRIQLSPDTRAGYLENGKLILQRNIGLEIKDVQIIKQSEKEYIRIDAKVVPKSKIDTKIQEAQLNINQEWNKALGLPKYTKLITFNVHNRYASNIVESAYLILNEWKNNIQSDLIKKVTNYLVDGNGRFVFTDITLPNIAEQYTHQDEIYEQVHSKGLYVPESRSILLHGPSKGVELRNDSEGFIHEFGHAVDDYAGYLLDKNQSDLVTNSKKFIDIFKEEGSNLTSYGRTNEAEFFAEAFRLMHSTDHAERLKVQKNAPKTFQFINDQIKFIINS
Autofluor counter – compound fluorescence in toxin protease inhibitor counterscreen. actives 3.1% (n = 360,000). fluorescence intensity (no concentration beside the values). AID 624483. compound autofluorescence counterscreen, microsphere flow cytometry; hits give high values; in the data active = fluorescence intensity above about 16000; inconclusive = no clear call, values can overlap the other calls
BoNT A protease – BoNT/A light chain protease inhibitors, primary screen, biochemical, flow cytometry, MLPCN library; Botulinum neurotoxin type A light chain protease (Clostridium botulinum A str. ATCC 3502); multiplex microsphere protease substrate cleavage; inhibition, % at 10 µM; actives 0.17% (n = 360,000); AID 588499, 2011; also: plate controls were buffer without enzyme for full effect and enzyme alone for no effect
The depositor's hits bear a star; ? = inconclusive. The list is not random: actives were taken first. Their share in the collection is about 3.5%. Rule as the data show it, unless noted: active = inhibition above about 30%; inconclusive = no clear call, values can overlap the other calls; inactive = below that.

SMILES	BoNT F protease	Anthrax LF inh2	Autofluor counter	BoNT A protease
Cc1ccc(C(=O)n2cnnc2N)cc1	-6	0	21599*	?
COC(=O)[C@H](Cc1ccccc1)NC(=O)NCCC1=CCCCC1	-2	0	24338*	?
COc1cccc2cc(C(C)=O)c(=O)oc12	-1	1	19894*	-1
CN1CCN(C(=O)COc2ccc(S(=O)(=O)NC3CCCCC3)cc2Cl)CC1	3	-1	6348	1
COc1ccc(Cl)cc1NC(=S)N(Cc1ccc(C(=O)O)cc1)Cc1ccc(OC)c(OC)c1	-2	-3	3226	0
O=C(c1ccco1)N(Cc1ccco1)Cc1cc2ccccc2[nH]c1=O	5	-1	5847	0
CCn1c(SCC(=O)N2CCN(c3ccccc3)CC2)nc2c([nH]c3ccccc32)c1=O	6	2	6317	-3
Cc1cc(C)cc(CC(=O)N2CCC2(C)C(=O)NS(=O)(=O)c2cccc(F)c2)c1 (stereo not drawn)	1	-2	3805	-1
CCCCCn1c(CN2CCN(c3cccc(Cl)c3)CC2)nc2c1c(=O)[nH]c(=O)n2C	-2	-8	20547*	0
CCc1nc2ccc(C(=O)NCCCN3CCCC3=O)cn2c1N(C=O)CC	6	-5	2925	0
Cc1ccccc1N1CCN(C2CCCN(C(=O)c3csc(C(C)C)n3)C2)CC1 (stereo not drawn)	-2	-1	6073	-1
Cc1c(C(=O)O)oc2c1/C(=N\O)CCC2	3	0	2344	0
CC1CC(C)CN(C(=O)Cn2c(SCC(=O)N3CCc4ccccc4C3)nc3ccccc32)C1 (stereo not drawn)	26	1	4589	-1
CC(C)c1ccc(NC(=S)NCc2cccs2)cc1	-6	-2	21787*	-4
c1ccc2c(c1)Cc1ccccc1O2	2	-4	4330	0
COc1ccc(N2COC3c4cccc5cccc(c45)C32)cc1 (stereo not drawn)	-3	-4	20787*	-1
CC(c1ccccc1)N1CCn2c(nc3cc(NC(=O)NC4CCCCC4)ccc32)C1 (stereo not drawn)	-22	-6	19391*	13
CCC(=O)Nc1ccc2c(c1)ncn2-c1ccccc1	-10	0	21985*	-8
COc1ccccc1CNC(=O)c1cc(S(=O)(=O)N2CCOCC2)cn1C	3	-3	6414	-1
CCOC(=O)c1cnn(CCOC(=O)C2CC2)c1NC(=O)C1CC1	-2	-2	20293*	1
CCc1ccc(-c2c(C)sc(NC(C)=O)c2C(N)=O)cc1	-10	0	22107*	-8
Cc1nc(C(=O)Nc2ccc(Cl)cc2Cl)nn1-c1cc(OC(C)C)c(Cl)cc1Cl	7	6	9951	0
Cc1c(C(=O)N2CCC3(CC2)OCCO3)oc2ccccc12	6	5	18025*	4
O=C(CC1SC2=NCCN2C1=O)Nc1ccc(Br)cc1 (stereo not drawn)	-2	0	21829*	-4
O=C(OCc1cn([C@H]2CN(C(=O)C3CCCCC3)[C@@H](c3ccc(Cl)cc3)C[C@@H]2O)nn1)c1ccccc1	-5	2	3766	0
SMILES	BoNT F protease	Anthrax LF inh2	Autofluor counter	BoNT A protease
COC(=O)CNC(=O)COc1ccccc1	1	2	2518	0
CCOC(=O)C1(C)CCN1C(=O)c1ccccc1C(F)(F)F (stereo not drawn)	-1	-6	2875	0
CC(=O)N1CCOc2ccc(S(=O)(=O)N(C)c3cccc(C)c3)cc21	-4	4	5991	1
N/C(=N\OC(=O)C12CC3CC(CC(C3)C1)C2)c1ccccc1	5	-10	17662*	5
Cc1nn(C)cc1/C=C/C(=O)c1ccccc1	-2	-4	16636*	-1
CN1/C(=C/C(=O)c2cccs2)Sc2ccccc21	-1	6	20294*	1
CCCC(=Nc1ccc(N)cc1)C1=C(O)C(C(=O)OC)C(C)(C)CC1=O (stereo not drawn)	0	-1	23098*	?
CCCC1=C(C(=O)OCC)C(c2cc(Cl)cc(OC)c2OCc2ccccc2)NC(=O)N1 (stereo not drawn)	2	0	21474*	2
COC(=O)c1sccc1NC(=O)c1csc(C)c1	1	-2	16143*	0
CC(C)Oc1ccc(C(=O)O)c(C(=O)O)c1	-5	-1	25281*	?
O=C(CN(CC1CCCO1)C(=O)CNS(=O)(=O)c1ccc(Cl)cc1)NC1CCCC1 (stereo not drawn)	-24	-11	3862	-5
CCc1nnc2n1N=C(c1ccc(OC)cc1)CS2	-10	-4	17512*	-3
CCCCNC(=S)N(C)/N=C/c1c(C)[nH]c2ccccc12	-29	5	5277	32*
O=C(Cn1nnc(-c2ccc(Cl)cc2)n1)NC(=O)NC1CCCC1	-7	-3	4171	0
CCCCNC(=O)CSc1nc2ccccc2c(=O)n1CCNC(C)=O	-9	-3	9968	-2
CCOCCCNC(=O)CS(=O)(=O)Cc1nc(-c2cccc(OC)c2)oc1C	2	-1	21852*	?
CSc1nc2ccc(NC(=O)c3ccc(Cl)s3)cc2s1	-3	1	5311	0
Cc1ccc(C2C(=O)N(C3CCC(C)CC3)CC(=O)N2C2CCCC2)cc1 (stereo not drawn)	-2	1	23411*	-4
Cc1ccc(-c2nnc3n2N=C(c2ccc(Br)cc2)CS3)cc1	-8	-12	5697	0
O=C(CN1C(=O)NC(Cc2c[nH]c3ccccc23)C1=O)NCC(F)(F)F (stereo not drawn)	15	-6	3105	1
Cc1sc2ncn(CC(=O)NCC(=O)N(C)C3CCCCC3)c(=O)c2c1C	2	-3	22154*	2
COCCCNC(=O)Cn1nc(-c2ccccc2OC)ccc1=O	4	1	3014	0
O=C(CCCCCn1c(SCC(=O)c2ccccc2)nc2ccccc2c1=O)NCc1ccco1	-1	-3	16253*	0
O=c1cnnc(SCCc2ccccc2)[nH]1	3	-1	23384*	1
COc1cccc(C2=NOC(C(=O)Nc3cc(OC)c(OC)c(OC)c3)C2)c1 (stereo not drawn)	-3	-4	21270*	-3
O=C(C1CC1)N1CCC(C(O)(c2ccccc2)c2ccccc2)CC1	4	-2	21864*	?
CCN(C(=O)COC(=O)Cn1c(=O)oc2ccccc21)c1c(N)n(Cc2ccccc2)c(=O)[nH]c1=O	7	?	?	6
Cc1cccc(N2CCN(CC(=O)Nc3ccc(S(=O)(=O)N4CCOCC4)cc3)CC2)c1C	3	-1	5852	1
CC(=O)c1cccc(NC(=O)c2ccc(N(Cc3ccc(C)cc3)S(C)(=O)=O)cc2)c1	-1	-2	17101*	-2
